“And” between values parts separate entries of the source, which are not always exact repeats. Equal values may be shown once. Hit rate of the full screen: of about 5,500 compounds, about 2,000 (36%) were called active. Another 18% or so got no clear call; they are omitted. Cut-off read from the data, not from the text of the source: active = normalized growth mostly below about 0.91 (no sharp cut-off); inconclusive = no clear call, values can overlap the other calls; inactive = mostly above about 0.92. The list shows a part of the results.
Experiment: chemical genetic growth profiling, strain panel (AID 1159580);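 note: tested at 20 µM; growth read once vehicle control cultures reached saturation at 30 °C; 1 = growth at the plate median or of vehicle wells; lower values mean less growth of the strain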
Settings: S. cerevisiae deletion strains, growth OD

Measured: normalized growth

CCCCNc1ccc(C(=O)OCCN(C)C)cc1
inactive: locus YAL013W, strain DEP1, stronger effect = lower value 1.01 | locus YAL021C, strain ccr4, stronger effect = lower value 0.978 | locus YAL026C, strain drs2, stronger effect = lower value 1.02 | locus YAL030W, strain snc1, stronger effect = lower value 0.999 | locus YAL040C, strain CLN3, stronger effect = lower value 0.929 | locus YBL061C, strain skt5, stronger effect = lower value 1.02 | locus YBR009C, strain hhf1, stronger effect = lower value 0.978 | locus YBR021W, strain FUR4, stronger effect = lower value 1.02 | locus YBR023C, strain chs3, stronger effect = lower value 1.01 | locus YBR171W, strain sec66, stronger effect = lower value 1.02 | locus YBR229C, strain ROT2, stronger effect = lower value 1.01 | locus YBR231C, strain swc5, stronger effect = lower value 1 | locus YBR279W, strain paf1, stronger effect = lower value 1.01 | locus YCL011C, strain gbp2, stronger effect = lower value 1.03 | locus YCL016C, strain dcc1, stronger effect = lower value 1.02 | locus YCL029C, strain bik1, stronger effect = lower value 1.01 | locus YCL061C, strain MRC1 (second series), stronger effect = lower value 1.01 | locus YCL069W, strain vba3, stronger effect = lower value 1.01 | locus YCR088W, strain abp1, stronger effect = lower value 1.01 | locus YDL005C, strain med2, stronger effect = lower value 1.01 | locus YDL035C, strain GPR1, stronger effect = lower value 1.01 | locus YDL040C, strain nat1, stronger effect = lower value 1.01 | locus YDL074C, strain BRE1, stronger effect = lower value 1.02 | locus YDL101C, strain DUN1, stronger effect = lower value 1.01 | locus YDL134C, strain PPH21, stronger effect = lower value 1.01 | locus YDL185W, strain tfp1, stronger effect = lower value 1.02 | locus YDL192W, strain arf1, stronger effect = lower value 1.01 | locus YDR001C, strain nth1, stronger effect = lower value 1.01 | locus YDR069C, strain doa4, stronger effect = lower value 0.991 | locus YDR101C, strain arx1, stronger effect = lower value 1.01 | locus YDR150W, strain NUM1, stronger effect = lower value 1.01 | locus YDR159W, strain sac3, stronger effect = lower value 1.01 | locus YDR162C, strain NBP2, stronger effect = lower value 0.998 | locus YDR195W, strain ref2 0.952 | locus YDR297W, strain sur2, stronger effect = lower value 1.02 | locus YDR318W, strain mcm21, stronger effect = lower value 1.02 | locus YDR334W, strain swr1, stronger effect = lower value 1.04 | locus YDR335W, strain msn5, stronger effect = lower value 1.04 | locus YDR363W, strain ESC2, stronger effect = lower value 1.01 | locus YDR388W, stronger effect = lower value 1.02 | locus YDR392W, strain spt3, stronger effect = lower value 1.09 | locus YDR502C, strain sam2, stronger effect = lower value 1 | locus YEL003W, strain gim4, stronger effect = lower value 1.01 | locus YEL037C, strain rad23, stronger effect = lower value 1.02 | locus YEL061C, strain CIN8 (second series), stronger effect = lower value 1.02 | locus YEL061C, strain CIN8, stronger effect = lower value 1.01 | locus YER002W, strain NOP16, stronger effect = lower value 0.995 | locus YER015W, strain faa2, stronger effect = lower value 1.01 | locus YER016W, strain bim1, stronger effect = lower value 1.02 | locus YER110C, stronger effect = lower value 1.02 | locus YER111C, strain swi4, stronger effect = lower value 1.01 | locus YER155C, strain BEM2 (second series), stronger effect = lower value 0.95 | locus YER155C, strain BEM2, stronger effect = lower value 0.999 | locus YER167W, strain BCK2, stronger effect = lower value 1.01 | locus YFR010W, strain ubp6, stronger effect = lower value 0.991 | locus YGL078C, strain dbp3, stronger effect = lower value 1.02 | locus YGL086W, strain mad1, stronger effect = lower value 0.997 | locus YGL167C, strain pmr1, stronger effect = lower value 1.01 | locus YGL173C, strain kem1, stronger effect = lower value 1 | locus YGL227W, strain vid30, stronger effect = lower value 1.01 | locus YGL240W, strain doc1, stronger effect = lower value 1.01 | locus YGL248W, strain PDE1, stronger effect = lower value 0.998 | locus YGL253W, strain hxk2, stronger effect = lower value 1.03 | locus YGR078C, strain PAC10, stronger effect = lower value 1.01 | locus YGR135W, strain pre9, stronger effect = lower value 1 | locus YGR229C, strain SMI1, stronger effect = lower value 1.03 | locus YGR252W, strain gcn5, stronger effect = lower value 0.915 | locus YHR013C, strain ard1, stronger effect = lower value 0.993 | locus YHR027C, strain rpn1, stronger effect = lower value 1.01 | locus YHR030C, strain SLT2, stronger effect = lower value 1.01 and 0.96 | locus YHR079C, strain IRE1 (second series), stronger effect = lower value 1.02 | locus YHR079C, strain IRE1, stronger effect = lower value 0.977 | locus YHR094C, strain hxt1, stronger effect = lower value 1.02 | locus YHR129C, strain ARP1, stronger effect = lower value 1 | locus YHR142W, strain chs7, stronger effect = lower value 1.06 | locus YHR200W, strain rpn10, stronger effect = lower value 1.02 | locus YIL066C, strain RNR3, stronger effect = lower value 1.01 | locus YIL073C, strain SPO22, stronger effect = lower value 1.04 | locus YIL125W, strain kgd1, stronger effect = lower value 1.02 | locus YIR030C, strain dcg1, stronger effect = lower value 1.02 | locus YJL092W, strain hpr5, stronger effect = lower value 1.02 | locus YJL095W, strain BCK1 (second series), stronger effect = lower value 1.02 | locus YJL095W, strain BCK1, stronger effect = lower value 0.991 and 0.961 | locus YJL115W, strain asf1, stronger effect = lower value 1.03 | locus YJL129C, strain trk1, stronger effect = lower value 1.01 | locus YJL134W, strain LCB3, stronger effect = lower value 1 | locus YJL154C, strain vps35, stronger effect = lower value 1.01 | locus YJL164C, strain tpk1, stronger effect = lower value 0.996 | locus YJL166W, strain qcr8, stronger effect = lower value 1.02 | locus YJL168C, strain set2, stronger effect = lower value 1.02 | locus YJL187C, strain SWE1 (second series), stronger effect = lower value 1.01 | locus YJR043C, strain POL32, stronger effect = lower value 1.02 | locus YJR066W, strain TOR1, stronger effect = lower value 0.926
active: locus YDR137W, strain rgp1, stronger effect = lower value 1.17 [resistant]

Reference: PubChem BioAssay AID1159580 (chemical genetic matrix, 2015)
